Where “and” joins values, the source holds several entries; their conditions need not be identical. Equal values may be shown once. Inconclusive results are not listed. A structure can be active in one record and inactive in another. Calls of active or inactive are those of the source. Unless noted, the call rests on the fitted dose curve; in most records, active means well fitted curve in the direction sought with a large enough effect in the repeat runs; inconclusive means weak or mixed curves; inactive means no such curve, though single readings can be large; an effect the other way counts as inactive or inconclusive.

The record followed here is PubChem BioAssay (Tox21).

Test [1] is described as follows: qHTS assay to identify small molecule agonists of H2AX (AID 1224845; active means well fitted activation curve with a large enough effect in the signal ratio in the repeat runs, not every such curve was filed as active; the % refers to the signal ratio; further: potency means the concentration at half of the fitted maximal effect). Put shortly: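 Phospho-H2AX Ser139 measured by HTRF (ex 320 nm; em 665 and 620 nm) after 24 hr antibody incubation. Compounds, 15 concentrations, 0.76% DMSO, were applied to CHO-K1 cells for 3hr at 37C before lysis.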
Test [2] can be described thus: qHTS assay to identify small molecule agonists of H2AX - cell viability counter screen (AID 1224847; calls by dose curve; further: nearly all actives have a fitted effect of over 30% in size; further: potency means the concentration at half of the fitted maximal effect). The gist of the method:
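Cells plated first: CHO-K1, 1000 per well in 10% FBS medium, incubated overnight at 37C. Then 15-point compound titration added (final DMSO 0.76%) for 3 hr. Finally CellTiter-Glo added and luminescence read.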
(In qHTS, concentration-response curves come from the screen itself.)

The nature of test [3]: qHTS assay to identify small molecule agonists of the estrogen related receptor (ERR) signaling pathway from Tox21 library (AID 1224849; calls by dose curve; further: on the % scale 0 is the no-effect control and ±100 the full control effect; nearly all actives have a fitted effect of over 15% in size). As to conditions: ERR reporter cell line, ONE-Glo luciferase, 18 h; at 92.4 µM (top of the series) unless noted. The gist of the method:
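ERR reporter cells (NTP line) pre-incubated 6 hours at 37 C, then exposed to compounds for 18 hours at 37 C. ONE-Glo luciferase luminescence was read after 30 minutes at room temperature.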

The nature of test [4]: qHTS RealTime-Glo MT Cell Viability Assay in HepG2 cells - 24 hour (AID 1224867). Further: nearly all actives have a fitted effect of over 50% in size. Further: potency means the concentration at half of the fitted maximal effect. The gist of the method:
(§1)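 Viability was tracked continuously by NanoLuc luminescence from prosubstrate reduced by living HepG2 cells, at successive time points over 40 h of compound exposure. Cells with reagent were preincubated 5 h at 37 °C before compound addition.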

Test [5] is described as follows: qHTS RealTime-Glo MT Cell Viability Assay in HEK293 cells - 32 hour (AID 1224868). Further: nearly all actives have a fitted effect of over 50% in size. Further: potency means the concentration at half of the fitted maximal effect. Put shortly:
(§2)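 Viability tracked continuously by luminescence as live cells reduce a prosubstrate for NanoLuc; HEK293 cells preincubated 5 h, compound-treated at 37 C, and read at 0, 8, 16, 24, 32 and 40 h.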

Test [6] can be described thus: qHTS RealTime-Glo MT Cell Viability Assay in HepG2 cells - 40 hour (AID 1224870). Further: nearly all actives have a fitted effect of over 50% in size. Further: potency means the concentration at half of the fitted maximal effect. The gist of the method:
(§3)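 Real-time viability: cells seeded at 600 per well together with NanoLuc and cell-permeant prosubstrate, compounds added after 5 h incubation. Luminescence tracked at 0, 8, 16, 24, 32 and 40 h of exposure.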

Test [7] is described as follows: A CellTox Green Cytotoxicity Assay to monitor cytotoxicity in HEK293 cells - 40 hour (AID 1224871). Further: nearly all actives have a fitted effect of over 45% in size. Further: potency means the concentration at half of the fitted maximal effect. The gist of the method:
(§4)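 HEK293 cells, 600/well, were preincubated 5 hours and then exposed to compounds at 37 C for up to 40 hours. A cell-impermeant cyanine dye staining dead-cell DNA was read by fluorescence at 0, 8, 16, 24, 32 and 40 h time points.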

Test [8] in a line: qHTS RealTime-Glo MT Cell Viability Assay in HEK293 cells - 16 hour (AID 1224872). Further: nearly all actives have a fitted effect of over 50% in size. Further: potency means the concentration at half of the fitted maximal effect. The gist of the method: as §2
A short description of test [9]: qHTS RealTime-Glo MT Cell Viability Assay in HepG2 cells - 8 hour (AID 1224873). Further: nearly all actives have a fitted effect of over 55% in size. Further: potency means the concentration at half of the fitted maximal effect. The gist of the method:
as §3

The nature of test [10]: qHTS RealTime-Glo MT Cell Viability Assay in HEK293 cells - 40 hour (AID 1224874). Further: nearly all actives have a fitted effect of over 50% in size. Further: potency means the concentration at half of the fitted maximal effect. On max response: on the % scale 0 is the no-effect control and ±100 the full control effect. As to conditions: RealTime-Glo luminescence; max response: stronger effect = lower value. Put shortly: (§5)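 600 cells/well were plated with the nonlytic NanoLuc/prosubstrate reagent, pre-incubated 5 h, then given 23 nL of compound in DMSO. Incubation at 37 C for 40 h, with luminescence from viable-cell-reduced substrate read repeatedly from 0 h.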

A short description of test [11]: A CellTox Green Cytotoxicity Assay to monitor cytotoxicity in HepG2 cells - 16 hour (AID 1224876). Further: nearly all actives have a fitted effect of over 45% in size. Further: potency means the concentration at half of the fitted maximal effect. Put shortly:
(§6)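 HepG2 cells, 600/well, preincubated 5 h with CellTox Green dye, then exposed to Tox21 compounds in DMSO at 37 C for up to 40 h. Dead-cell DNA fluorescence read at the indicated time point.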

Test [12] in a line: qHTS RealTime-Glo MT Cell Viability Assay in HepG2 cells - 32 hour (AID 1224877). Further: nearly all actives have a fitted effect of over 55% in size. Further: potency means the concentration at half of the fitted maximal effect. Put shortly:
as §1

A short description of test [13]: A CellTox Green Cytotoxicity Assay to monitor cytotoxicity in HepG2 cells - 24 hour (AID 1224878). Further: nearly all actives have a fitted effect of over 45% in size. Further: potency means the concentration at half of the fitted maximal effect. On Cytotoxicity: on the % scale 0 is the no-effect control and ±100 the full control effect. The gist of the method:
as §6

Test [14] is described as follows: A CellTox Green Cytotoxicity Assay to monitor cytotoxicity in HepG2 cells - 40 hour (AID 1224879). Further: nearly all actives have a fitted effect of over 40% in size. Further: potency means the concentration at half of the fitted maximal effect. Put shortly: as §6
The nature of test [15]: qHTS RealTime-Glo MT Cell Viability Assay in HEK293 cells - 0 hour (AID 1224880). Further: nearly all actives have a fitted effect of over 45% in size. Further: potency means the concentration at half of the fitted maximal effect. The gist of the method: as §5
The nature of test [16]: qHTS assay to identify small molecule agonists of the hypoxia (HIF-1) signaling pathway (AID 1224846; active means well fitted activation curve with a large enough effect in the signal ratio in the repeat runs, not every such curve was filed as active; the % refers to the signal ratio; further: on the % scale 0 is the no-effect control and ±100 the full control effect). Put shortly:
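HRE-bla ME-180 beta-lactamase reporter cells in medium with 0.5% dialyzed FBS, pre-incubated 5 h then exposed to compounds 17 h at 37C, 5% CO2; reporter induction read with CCF4-AM FRET substrate.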

A short description of test [17]: A CellTox Green Cytotoxicity Assay to monitor cytotoxicity in HEK293 cells - 0 hour (AID 1224869). The gist of the method: as §4
Test [18] is described as follows: A CellTox Green Cytotoxicity Assay to monitor cytotoxicity in HEK293 cells - 24 hour (AID 1224875). Further: nearly all actives have a fitted effect of over 45% in size. Further: potency means the concentration at half of the fitted maximal effect. On activity change: on the % scale 0 is the no-effect control and ±100 the full control effect. Put shortly:
as §4

Test [19] can be described thus: qHTS assay to identify small molecule antagonists of the estrogen related receptor (ERR) signaling pathway from Tox21 library (AID 1224848). Put shortly: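 Reading was by luminescence 30 min after ONE-Glo addition. Before that, ERR cells at 2,000 per well had rested 6 h at 37 C/5% CO2 and then received pin-tooled compounds in DMSO for 18 h at 37 C.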

Consider `CCCCCCCCCCCCCCn1cc[n+](C)c1`, for which the Potency result in test [1] and in test [15] was “inactive” in each case. The Potency in [2] is 12.7 µM (active) and 22.3 µM (active); in [4], 24.6 µM (active) and 48.5 µM (active) and inactive; in test [5], 8.72 µM (active) and 4.32 µM (active); in test [6], 21.9 µM (active) and 34.3 µM (active) and inactive; in test [7] it was 39 µM (active) and 38.5 µM (active) and inactive; in test [8] it was 55 µM (active) and 24.3 µM (active). The Potency in test [9] is 49.1 µM (active) and inactive; in test [10], 2.76 µM (active) and 1.93 µM (active); in test [11] it was 34.7 µM (active) and 43.2 µM (active) and inactive; in test [12], 21.9 µM (active) and 38.5 µM (active) and inactive; in test [13] it was 24.6 µM (active) and 38.5 µM (active) and inactive; in test [14] it was 19.5 µM (active) and 21.6 µM (active) and inactive. In addition, the activity change, positive = activation in [3] was -74.5% (inactive) and -73.1% (inactive) and -26.1% (inactive).
`ClCBr`: the Potency entry in test [16], in [2], in [4], in [5], in test [17] and in test [6] was “inactive” in each case. Besides, the Potency entry in [7], in test [8], in test [9], in test [18], in test [11] and in test [13] was “inactive” each time. Moreover, the Potency entry in test [14] and in test [15] was “inactive” throughout. Also, the activity change, positive = activation in test [3] was 5.96% (inactive). In addition, in test [10], the max response was 7.13% (inactive).
`CC(=O)[O][Sn]([c]1ccccc1)([c]1ccccc1)[c]1ccccc1`: the Potency in [1] was 0.101 µM (active); in test [2], 142 nM (active); in test [19] it was 0.077 µM (active); in [5], 38.9 nM (active); in test [7] it was 219 nM (active); in test [8], 49 nM (active). Moreover, the values for the Potency in test [9], in [10] and in [18] were 11 µM (active), 34.7 nM (active) and 0.245 µM (active), respectively. The activity change, positive = activation in [3] is -74% (inactive). For the same compound, the Potency entry in [17] and in test [15] was “inactive” in each case.
For the compound `N#Cc1sc2c(=O)c3ccccc3c(=O)c=2sc1C#N`, the Potency in test [2] is 101000 nM (active); in [4] it was 11 µM (active); in test [5], 17400 nM (active); in test [6], 11 µM (active); in test [7], 15500 nM (active); in [8] it was 11000 nM (active). Also, the Potency was 9.77 µM (active) in [9]; 17400 nM (active) in [10]; 21.9 µM (active) in test [18]; 17.4 µM (active) in [11]; 13.8 µM (active) in [14]; 7.76 µM (active) in test [15]. For the same compound, the activity change, positive = activation in [3] was -74.5% (inactive). In [17], the Potency entry was “inactive”.
As for `CN1C(=O)[C@@H](NC(=O)c2cc3ccccc3[nH]2)N=C(c2ccccc2)c2ccccc21`, the Potency entry in test [2], in test [5], in test [17], in [6], in test [7] and in test [8] was “inactive” throughout. The Potency entry in [18], in test [11], in test [12], in test [13] and in test [14] was “inactive” each time. Moreover, the activity change, positive = activation in test [3] was -21.2% [at 42.5 µM] (inactive). Moreover, the max response in test [10] was 20% (inactive).
For `CC(=O)[O-].CC(=O)[O-].O.O.[Zn+2]`, the Potency entry in test [1], in [2], in [4], in test [5], in test [17] and in test [6] was “inactive” each time. In addition, the Potency result in test [7], in test [8], in test [9], in test [18], in test [11] and in [12] was “inactive” in each case. The Potency result in test [13], in test [14] and in test [15] was “inactive” in each case. For the same compound, the max response in [10] is -2.4% (inactive).
Turning to `COP(=S)(NC(C)C)Oc1ccc(C)cc1[N+](=O)[O-]` (configuration not stated), the Potency result in test [1], in test [16], in test [4], in test [5], in [17] and in test [6] was “inactive” in each case. Besides, the Potency entry in test [7], in [8], in test [9], in test [18], in [11] and in [12] was “inactive” each time. In addition, the Potency result in test [13], in test [14] and in test [15] was “inactive” in each case. In addition, the max response in [10] is -12.5% (inactive).
